Data on 61 molecules can be found in the antibiotic and cytotoxicity screens of Wong et al. (2023).

Each structure is given as a SMILES string. About 1,500 (3.8%) of roughly 39,000 compounds were called active. The full list was thinned out, with actives kept by preference.

For the assay, the system named is HSkMC (human skeletal muscle cells). Nature of the assay: cytotoxicity call (relative viability < 0.9). The note with it: 10 µM.
With `C[C@@H]1CN([C@H](C)CO)C(=O)Cc2cc(NC(=O)C3CCCCC3)ccc2O[C@H]1CN(C)Cc1ccc(Oc2ccccc2)cc1`, the cytotoxicity call is “inactive”. As for `CCCNC(=O)Nc1ccc2c(c1)C(=O)N(C)C[C@@H](OC)[C@H](C)CN(Cc1ccc(-c3ccccn3)cc1)[C@H](C)CO2`, the cytotoxicity call is “inactive”. As to `COc1cccc(NC(=O)N(C)C[C@H]2Oc3ncc(C#Cc4cccnc4)cc3C(=O)N([C@@H](C)CO)C[C@@H]2C)c1`, the cytotoxicity call is “inactive”. In the case of `C[C@@H]1CCCCO[C@@H](CN(C)C(=O)Nc2ccc3c(c2)OCO3)[C@@H](C)CN([C@H](C)CO)C(=O)c2cc(NC(=O)CCCCCC(=O)Nc3ccccc3N)ccc2O1` it was “inactive”; in that of `C[C@@H]1CN([C@@H](C)CO)C(=O)Cc2cc(NC(=O)Cn3cnnn3)ccc2O[C@H]1CN(C)C(=O)Nc1ccc(F)cc1`, “inactive”; in that of `CC(=O)O[C@H]1C[C@@]2(C)[C@@H](C[C@@H](O)[C@@H]3[C@@]4(C)CC[C@@H](O)[C@@H](C)[C@@H]4CC[C@@]32C)/C1=C(/CCC=C(C)C)C(=O)O`, “inactive”. In the case of `CO[C@H]1O[C@H](CO)[C@@H](OC(=O)Nc2cccc(F)c2)[C@@H]2OC(=O)[C@H](Cc3cccc(Br)c3)C/C=C/C[C@@H](Cc3cccc(Br)c3)C(=O)O[C@@H]12` it was “inactive”; in that of `O=C(C[C@H]1CC[C@H]2[C@@H](COC[C@@H](O)CN2Cc2cc(F)ccc2F)O1)N[C@H]1CCN(Cc2ccccc2)C1`, “inactive”. Take `C[C@@H]1CN([C@@H](C)CO)C(=O)c2cccc(NC(=O)c3nc4ccccc4s3)c2O[C@@H]1CN(C)Cc1ccc(C(F)(F)F)cc1`: the cytotoxicity call was “inactive”. In the case of `CC1(C(=O)O)CCC2(C)CCC3(C)C(=CC(=O)C4C5(C)CCC(O)C(C)(C)C5CCC43C)C2C1` (stereo unspecified) it was “inactive”. In the case of `C[C@@H]1CN([C@@H](C)CO)C(=O)c2c(c3ccccc3n2C)-c2ccccc2CO[C@H]1CN(C)C(=O)[C@H](C)c1ccccc1` it was “inactive”; in that of `C[C@@H]1CN([C@H](C)CO)C(=O)c2cccc(NC(=O)c3ccc(-c4nccs4)cc3)c2O[C@H]1CN(C)Cc1ccc(Oc2ccccc2)cc1`, “inactive”; in that of `C[C@H](CO)N1C[C@H](C)[C@@H](CN(C)S(=O)(=O)c2cccs2)Oc2ccc(NS(C)(=O)=O)cc2C1=O`, “inactive”.

For the molecule `CO[C@@H]1[C@@H](OC(=O)c2ccc(C)[nH]2)[C@@H](O)[C@@H](Oc2ccc3c(c2C)OC(=O)[C@H](NC(=O)c2[nH]cc(CC(=O)Nc4cc5ccc(O[C@@H]6OC(C)(C)[C@H](OC)[C@@H](OC(=O)c7ccc(C)[nH]7)[C@H]6O)c(C)c5oc4=O)c2C)C3)CC1(C)C`, the cytotoxicity call was “active”.

For `Cc1cc(NC(=O)CCCC(=O)O)n(C)n1`, the cytotoxicity call is “inactive”. In the case of `C[C@@H]1CN([C@H](C)CO)C(=O)c2cc(NS(=O)(=O)c3ccccc3)ccc2O[C@H]1CN(C)Cc1ccc(Oc2ccccc2)cc1` it was “inactive”; in that of `C[C@H](CO)N1C[C@H](C)[C@H](CN(C)Cc2ccc(C(F)(F)F)cc2)Oc2ccc(NS(=O)(=O)c3ccc(Cl)cc3)cc2CC1=O`, “active”; in that of `C=CC[C@H](CC(=O)N(CCO)Cc1ccccc1)C(=O)NC[C@H](OC(=O)[C@@H](CC=C)Cc1ccc(F)cc1)c1ccccc1`, “active”. For the molecule `C[C@@H]1CN([C@H](C)CO)C(=O)Cc2cc(NC(=O)Cc3cn(C)c4ccccc34)ccc2O[C@@H]1CN(C)Cc1ccc(C(F)(F)F)cc1`, the cytotoxicity call is “inactive”. In the case of `C[C@@H]1CN([C@@H](C)CO)C(=O)c2cccc(NC(=O)Nc3ccccc3)c2O[C@@H]1CN(C)Cc1ccc(-c2ccccc2)cc1` it was “active”. Turning to `C[C@H](CO)N1C[C@H](C)[C@H](CN(C)Cc2ccccc2C(F)(F)F)OCc2ccccc2-c2c(n(C)c3ccccc23)C1=O`, the cytotoxicity call is “active”. For the molecule `O=C(CN1CCOCC1)NCC[C@@H]1CC[C@@H](NC(=O)Cc2ccccn2)[C@H](CO)O1`, the cytotoxicity call is “inactive”. With `C[C@@H]1CN([C@H](C)CO)C(=O)c2cccc(NC(=O)Nc3ccc(F)cc3)c2O[C@@H]1CN(C)Cc1ccc(Cl)c(Cl)c1`, the cytotoxicity call was “inactive”. In the case of `Cc1ccc(S(=O)(=O)N(C)C[C@H]2OCCCC[C@@H](C)Oc3ccc(NS(C)(=O)=O)cc3C(=O)N([C@H](C)CO)C[C@H]2C)cc1` it was “inactive”; in that of `N[C@H]1CCN(c2ccc(C(F)(F)F)cn2)C1`, “inactive”.

On to `Cc1cc(CO)c(O)c(CO)c1`, for which the cytotoxicity call is “inactive”. In the case of `Cc1noc(C)c1S(=O)(=O)N(C)C[C@H]1Oc2ccc(NC(=O)Cn3cnnn3)cc2CC(=O)N([C@@H](C)CO)C[C@@H]1C` it was “inactive”; in that of `Cc1ccc(S(=O)(=O)Nc2ccc3c(c2)CC(=O)N([C@H](C)CO)C[C@@H](C)[C@@H](CN(C)Cc2ccncc2)O3)cc1`, “inactive”.

For the molecule `C[C@H](CO)N1C[C@H](C)[C@@H](CN(C)CC2CCCCC2)OCCCC[C@H](C)Oc2ccc(NC(=O)Nc3ccc4c(c3)OCO4)cc2C1=O`, the cytotoxicity call is “inactive”. In the case of `C[C@@H]1CN([C@@H](C)CO)C(=O)c2cc(NC(=O)C3CC3)ccc2O[C@H]1CN(C)S(=O)(=O)c1ccc(F)cc1` it was “inactive”; in that of `CNC1CCC(c2ccc(Cl)c(Cl)c2)c2ccccc21.Cl` (stereo unspecified), “active”. In the case of `Oc1cccc2ccccc12` it was “active”; in that of `C[C@H](CO)N1C[C@H](C)[C@@H](CN(C)Cc2ccc(Oc3ccccc3)cc2)Oc2c(NC(=O)Nc3ccccc3)cccc2C1=O`, “active”. Take `C[C@@H]1CN([C@H](C)CO)C(=O)c2cc(NC(=O)NC3CCCCC3)ccc2O[C@@H]1CN(C)Cc1ccc(C(F)(F)F)cc1`: the cytotoxicity call is “inactive”. In the case of `CC(C)NC(=O)Nc1ccc2c(c1)C(=O)N([C@H](C)CO)C[C@@H](C)[C@H](CN(C)Cc1ccccc1)OCCCC[C@H](C)O2` it was “inactive”. In the case of `COc1ccc(S(=O)(=O)N(C)C[C@@H]2Oc3cc(C#CC4CC4)ccc3S(=O)(=O)N([C@@H](C)CO)C[C@@H]2C)cc1` it was “inactive”; in that of `CC(C)NC(=O)N(C)C[C@H]1Oc2ccc(NC(=O)CCN3CCOCC3)cc2CC(=O)N([C@@H](C)CO)C[C@@H]1C`, “inactive”.

Consider `CC(C)(C)C1CCC(OC[C@@H](O)CN2CCC(CN3C(=O)c4cccc5cccc(c45)C3=O)CC2)CC1` (stereo partly specified), for which the cytotoxicity call was “active”.

In the case of `C[C@H]1CN([C@@H](C)CO)C(=O)Cc2cc(NS(=O)(=O)c3ccc(F)cc3)ccc2O[C@@H]1CN(C)Cc1ccc(Oc2ccccc2)cc1`, the cytotoxicity call is “inactive”. In the case of `NNC(=O)c1cc2ccccc2[nH]1` it was “inactive”. In the case of `C[C@H](CO)N1C[C@H](C)[C@H](CN(C)C(=O)Nc2ccccc2)OCCCC[C@H](C)Oc2ccc(NC(=O)Nc3cccc4ccccc34)cc2C1=O` it was “inactive”. In the case of `C[C@H]1CN([C@@H](C)CO)C(=O)Cc2cc(NC(=O)Cc3ccccc3)ccc2O[C@@H]1CN(C)C(=O)Nc1cccc2ccccc12` it was “inactive”; in that of `O=C(C[C@@H]1C=C[C@H](NC(=O)c2ccncc2)[C@@H](CO)O1)NCc1ccncn1`, “inactive”; in that of `C[C@@H]1CN([C@@H](C)CO)C(=O)c2cc(NC(=O)Nc3ccc(F)cc3)ccc2O[C@@H]1CN(C)Cc1ccc(Cl)c(Cl)c1`, “active”.

For the molecule `C[C@@H]1CCCCO[C@@H](CN(C)S(C)(=O)=O)[C@@H](C)CN([C@@H](C)CO)C(=O)c2cc(NS(=O)(=O)c3ccccc3)ccc2O1`, the cytotoxicity call is “inactive”. Turning to `COC1=C(OC)C(=O)C(C/C=C(\C)CC/C=C(\C)CC/C=C(\C)CC/C=C(\C)CC/C=C(\C)CC/C=C(\C)CC/C=C(\C)CC/C=C(\C)CC/C=C(\C)CCC=C(C)C)=C(C)C1=O`, the cytotoxicity call was “inactive”. `O=C(C[C@@H]1CC[C@H]2[C@@H](COC[C@@H](O)CN2S(=O)(=O)c2ccc(Oc3ccccc3)cc2)O1)NC1CCC1`: the cytotoxicity call was “inactive”.

As for `CC(C)NC(=O)N(C)C[C@H]1Oc2cc(-c3ccccc3F)ccc2S(=O)(=O)N([C@H](C)CO)C[C@H]1C`, the cytotoxicity call was “inactive”. In the case of `C[C@@H]1CN([C@H](C)CO)C(=O)c2cc(NC(=O)Nc3ccccc3)ccc2O[C@H]1CN(C)C(=O)Nc1cccc2ccccc12` it was “inactive”; in that of `CC(=O)N(C)C[C@@H]1Oc2ncc(C#C[C@@H](C)O)cc2C(=O)N([C@H](C)CO)C[C@@H]1C`, “inactive”; in that of `C=CC[C@H](CC(=O)N(CCO)Cc1ccccc1)C(=O)N[C@@H](COC(=O)[C@@H](CC=C)CC(=O)OC(C)(C)C)Cc1c[nH]c2ccccc12`, “inactive”. `C[C@@H]1CN([C@H](C)CO)C(=O)c2cc(NS(=O)(=O)c3cn(C)cn3)ccc2O[C@H]1CN(C)Cc1ccc2c(c1)OCO2`: the cytotoxicity call is “inactive”. In the case of `C[C@@H]1CN([C@@H](C)CO)C(=O)Cc2cc(NC(=O)Nc3ccc(C(F)(F)F)cc3)ccc2O[C@H]1CN(C)Cc1ccc(C(=O)O)cc1` it was “inactive”; in that of `COc1ccc(CC2c3cc(OC)c(OC)cc3CC[N+]2(C)CCC(=O)OCCCCCOC(=O)CC[N+]2(C)CCc3cc(OC)c(OC)cc3C2Cc2ccc(OC)c(OC)c2)cc1OC.O=S(=O)([O-])c1ccccc1.O=S(=O)([O-])c1ccccc1` (stereo unspecified), “inactive”; in that of `Cc1ccc2c(=O)c3ccccc3n(CCCN)c2c1C`, “inactive”. In the case of `C[C@H](CO)N1C[C@H](C)[C@H](CN(C)Cc2ccc(Cl)c(Cl)c2)Oc2ccc(NC(=O)Nc3ccc(C(F)(F)F)cc3)cc2CC1=O` it was “active”. `C[C@H](CO)N1C[C@H](C)[C@@H](CN(C)Cc2ccc(C(F)(F)F)cc2)Oc2c(NC(=O)Nc3ccccc3)cccc2C1=O`: the cytotoxicity call was “inactive”. In the case of `C[C@H]1CN([C@@H](C)CO)C(=O)c2c(c3ccccc3n2C)-c2ccccc2CO[C@@H]1CN(C)C(=O)c1cc(Cl)cc(Cl)c1` it was “inactive”. With `C[C@H](CO)N1C[C@H](C)[C@H](CN(C)CC2CCCCC2)OCCCC[C@H](C)Oc2ccc(NC(=O)c3ccncc3)cc2C1=O`, the cytotoxicity call is “inactive”. In the case of `CCS(=O)(=O)Nc1ccc2c(c1)C(=O)N(C)[C@H]1CC[C@@H](CC(=O)NCCCN3CCOCC3)O[C@H]1CO2` it was “inactive”; in that of `Cc1ccc([C@@H]2CC(=O)N[C@@H]2C(N)=O)cc1`, “inactive”.
